Results filed as inconclusive are left out. The source made the active and inactive calls. The calls were made as follows: active = hit-call score of the fitted dose curve at least 0.9, where 1 is the maximum; inconclusive = response in the unintended direction; inactive = score below 0.9.

Chain of Nuclear receptor subfamily 1 group I member 2 (Homo sapiens) (O75469 whole entry, looked up): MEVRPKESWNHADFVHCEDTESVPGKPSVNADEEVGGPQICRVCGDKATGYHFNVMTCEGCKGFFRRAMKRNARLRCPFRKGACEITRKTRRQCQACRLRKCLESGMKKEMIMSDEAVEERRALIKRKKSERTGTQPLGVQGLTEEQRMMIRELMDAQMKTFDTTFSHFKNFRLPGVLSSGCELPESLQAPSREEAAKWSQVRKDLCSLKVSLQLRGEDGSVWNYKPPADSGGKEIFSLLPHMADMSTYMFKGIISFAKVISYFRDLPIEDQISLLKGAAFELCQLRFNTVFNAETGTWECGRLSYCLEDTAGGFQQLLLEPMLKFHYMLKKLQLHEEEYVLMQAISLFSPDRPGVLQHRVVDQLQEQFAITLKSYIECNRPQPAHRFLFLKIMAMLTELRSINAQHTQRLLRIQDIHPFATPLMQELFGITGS
Chain of Estrogen receptor beta (Homo sapiens) (Q92731 whole entry, looked up, the tested form may be a part): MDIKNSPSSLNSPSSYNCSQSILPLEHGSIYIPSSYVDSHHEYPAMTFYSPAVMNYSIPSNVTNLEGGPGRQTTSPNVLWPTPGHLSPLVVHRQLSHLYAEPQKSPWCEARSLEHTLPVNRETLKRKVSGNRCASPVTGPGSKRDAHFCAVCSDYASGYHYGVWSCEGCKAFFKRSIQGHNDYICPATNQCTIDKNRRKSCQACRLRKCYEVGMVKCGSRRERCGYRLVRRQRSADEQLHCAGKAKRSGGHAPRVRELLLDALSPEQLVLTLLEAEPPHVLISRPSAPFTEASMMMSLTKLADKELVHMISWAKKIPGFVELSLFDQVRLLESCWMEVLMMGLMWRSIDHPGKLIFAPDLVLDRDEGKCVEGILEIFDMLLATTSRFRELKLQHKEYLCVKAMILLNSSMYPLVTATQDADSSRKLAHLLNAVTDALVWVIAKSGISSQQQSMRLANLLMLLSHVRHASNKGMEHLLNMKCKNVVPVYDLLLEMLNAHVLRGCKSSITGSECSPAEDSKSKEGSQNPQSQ
Chain of Glucocorticoid receptor (Homo sapiens) (P04150 whole entry, looked up): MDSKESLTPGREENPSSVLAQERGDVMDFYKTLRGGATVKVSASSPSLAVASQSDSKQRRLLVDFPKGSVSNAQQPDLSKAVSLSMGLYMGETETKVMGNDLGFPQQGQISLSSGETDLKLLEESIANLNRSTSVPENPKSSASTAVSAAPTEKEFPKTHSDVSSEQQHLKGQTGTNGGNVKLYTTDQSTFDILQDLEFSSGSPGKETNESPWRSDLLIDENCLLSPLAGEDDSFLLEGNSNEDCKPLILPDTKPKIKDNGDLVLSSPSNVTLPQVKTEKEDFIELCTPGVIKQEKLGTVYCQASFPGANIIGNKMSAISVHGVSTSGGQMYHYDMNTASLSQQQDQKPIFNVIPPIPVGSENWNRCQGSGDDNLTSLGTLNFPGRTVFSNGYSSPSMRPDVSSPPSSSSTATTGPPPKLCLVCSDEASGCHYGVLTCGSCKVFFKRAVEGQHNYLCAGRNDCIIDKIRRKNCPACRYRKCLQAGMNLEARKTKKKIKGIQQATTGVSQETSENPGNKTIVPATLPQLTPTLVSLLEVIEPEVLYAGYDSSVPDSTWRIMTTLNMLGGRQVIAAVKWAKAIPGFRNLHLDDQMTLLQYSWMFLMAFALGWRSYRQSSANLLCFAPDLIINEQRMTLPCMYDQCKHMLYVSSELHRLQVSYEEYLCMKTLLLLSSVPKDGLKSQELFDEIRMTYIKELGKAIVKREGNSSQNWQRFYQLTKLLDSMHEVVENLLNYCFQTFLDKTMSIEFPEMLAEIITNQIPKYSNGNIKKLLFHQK
Chain of PGR (gene 5241) (P06401 whole entry, looked up): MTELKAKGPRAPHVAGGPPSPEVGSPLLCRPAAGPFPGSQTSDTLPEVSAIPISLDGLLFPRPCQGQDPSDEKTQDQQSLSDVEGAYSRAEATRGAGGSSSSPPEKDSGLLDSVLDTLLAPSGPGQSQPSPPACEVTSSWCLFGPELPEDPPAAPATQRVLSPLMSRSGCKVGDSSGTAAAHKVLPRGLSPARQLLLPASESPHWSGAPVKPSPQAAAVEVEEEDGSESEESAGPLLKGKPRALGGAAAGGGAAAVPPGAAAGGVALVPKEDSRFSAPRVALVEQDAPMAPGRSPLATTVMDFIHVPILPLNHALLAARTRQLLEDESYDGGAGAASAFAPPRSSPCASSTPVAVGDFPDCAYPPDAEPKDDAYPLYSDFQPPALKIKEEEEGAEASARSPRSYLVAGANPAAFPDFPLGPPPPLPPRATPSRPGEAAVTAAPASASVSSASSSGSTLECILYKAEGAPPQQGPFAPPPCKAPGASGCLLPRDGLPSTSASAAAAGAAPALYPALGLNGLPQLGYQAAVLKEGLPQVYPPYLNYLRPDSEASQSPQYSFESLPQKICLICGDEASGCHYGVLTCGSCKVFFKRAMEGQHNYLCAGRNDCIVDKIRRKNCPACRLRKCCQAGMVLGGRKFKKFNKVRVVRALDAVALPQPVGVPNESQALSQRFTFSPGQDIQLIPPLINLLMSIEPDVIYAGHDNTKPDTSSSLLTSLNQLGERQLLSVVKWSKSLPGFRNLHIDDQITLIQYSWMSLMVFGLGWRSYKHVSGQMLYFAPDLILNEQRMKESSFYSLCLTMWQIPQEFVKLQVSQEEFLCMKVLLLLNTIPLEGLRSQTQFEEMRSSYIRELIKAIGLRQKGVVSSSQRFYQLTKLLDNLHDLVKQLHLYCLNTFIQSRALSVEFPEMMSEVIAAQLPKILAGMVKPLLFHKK

The first test deals with Estrogen receptor beta (Homo sapiens) (UniProt Q92731). The experiment in a line: OT_ER_ERbERb_0480: Odyssey Thera (OT) 8-hour HEK293T Protein-Complementation Assay for Estrogen Receptor-beta/-beta Homodimer (AID 2283357).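 Also: active means signal gain over DMSO baseline.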 The method, boiled down:
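ER-beta LBD homodimer PCA stably expressed in HEK293T; 8 h compound exposure, then formaldehyde fixation and Draq5 staining. Gain in nuclear/cytoplasmic fluorescence intensity versus DMSO vehicle, read on laser scanning cytometer.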
Turning to `CC(=O)OCCC(C)C`, the result was inactive.
Take `CNCc1ccc(NC(=O)c2c[nH]c3c2C(=O)CCC3)cc1`: the compound was classed as inactive.
For `CCOC(=O)CC(CC(=O)OCC)(OC(C)=O)C(=O)OCC`, the call was inactive.
Consider `CCOCCOCCOCCO`, for which the result was inactive.
`O=C(O)CCN(C1(C(=O)NO)CCCC1)S(=O)(=O)c1ccc(Oc2ccc(F)cc2)cc1`: the result was inactive.
As to `Cc1c(-c2cccnc2)c2ccccc2n1CCCCC(=O)O`, the compound was classed as inactive.
Same read-out and setting: the entry for `CC(C)CCCCCCOC(=O)c1ccc(C(=O)OCCCCCCC(C)C)c(C(=O)OCCCCCCC(C)C)c1` is “inactive”; for `CN(C)c1ccc(Cc2ccc(N(C)C)cc2)cc1` it is “inactive”.
With `Cc1[nH]cnc1C[C@H]1CCc2c(C)c3ccccc3n2C1=O`, the compound was classed as inactive.
For `CC(O)CN(CCN(CC(C)O)CC(C)O)CC(C)O` (configuration not stated), the compound was classed as inactive.
On to `CC(C)CC(C)(O)C#CC(C)(O)CC(C)C` (configuration not stated), for which the call was inactive.
On to `On1ccccc1=S`, for which the compound was called inactive.
Turning to `Clc1nc(Cl)c(Cl)c(Cl)c1Cl`, the outcome was inactive.
With `CC(=O)OC[C@H]1O[C@@](COC(C)=O)(O[C@H]2O[C@H](COC(C)=O)[C@@H](OC(C)=O)[C@H](OC(C)=O)[C@H]2OC(C)=O)[C@@H](OC(C)=O)[C@@H]1OC(C)=O`, the compound was called inactive.
Still for that read-out and setting: then `CCOC(=O)c1ccc(C2CCC(NC[C@H](O)COc3ccc(O)c(NS(C)(=O)=O)c3)CC2)cc1` (some centres not stated), with “inactive”; and `O=C1CCCCCN1`, with “inactive”; and `COc1ccc(/C=C/S(=O)(=O)NC(=O)c2ccc(C)cc2Cl)cc1`, with “inactive”.
Same read-out and setting: then `C1=CCCC=CCCC=CCC1`, with “inactive”; and `COCCOc1cc2cc(C(=O)NC3CCN(C(C)C)CC3)n(CC(=O)Nc3ccc(Cl)cn3)c2cn1`, with “inactive”.
Turning to `O=C1OC(=O)C2C3C=CC(C3)C12` (configuration not stated), the compound was called inactive.
In the case of `CCN(C(=O)c1cc(C)cc(OC[C@H](C)Nc2ccncc2)c1)C(C)C`, the outcome was inactive.
Take `NC(=O)NO`: the call was inactive.
Regarding `CC[C@H]1OC(=O)[C@H](C)[C@@H](O[C@H]2C[C@@](C)(OC)[C@@H](O)[C@H](C)O2)[C@H](C)[C@@H](O[C@@H]2O[C@H](C)C[C@H](N(C)C)[C@H]2O)[C@](C)(O)C[C@@H](C)C(=O)[C@H](C)[C@@H](O)[C@]1(C)O`, the compound was called inactive.
Same read-out and setting: then `C1N2CN3CN1CN(C2)C3`, with “inactive”.
Same read-out and setting: the entry for `O=C(O)c1cc(N=Nc2ccc(S(=O)(=O)Nc3ccccn3)cc2)ccc1O` is “inactive”.
For `CC(C)(O)c1coc(S(=O)(=O)NC(=O)Nc2c3c(cc4c2CCC4)CCC3)c1`, the outcome was inactive.
Still for that read-out and setting: the entry for `CCOCCO` is “inactive”; for `COCCOCCOCCOC` it is “inactive”.
Turning to `O=C1CCC(N2C(=O)c3ccccc3C2=O)C(=O)N1` (configuration not stated), the result was inactive.
Same read-out and setting: the entry for `CCCCCCCCCCCCCCCO` is “inactive”.

Another test deals with PGR (gene 5241) (UniProt P06401). The experiment in a line: NVS_NR_hPR: NovaScreen (NVS) Nuclear Receptor Binding Assay for human Progestron Receptor (PR) (AID 2283360).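 Also: active means loss of bound radioligand signal versus DMSO baseline.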 The method, boiled down:
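Cell-free radioligand binding using receptor protein extracted from T47D cells, read by scintillation counting 18 hours after dosing. Loss of signal relative to DMSO baseline indicates displacement; primary screen single concentration 25 uM in duplicate, actives followed in concentration series.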
In the case of `CC(=O)OCCC(C)C`, the compound was classed as inactive.
Consider `CNCc1ccc(NC(=O)c2c[nH]c3c2C(=O)CCC3)cc1`, for which the outcome was inactive.
With `Cc1c(-c2cccnc2)c2ccccc2n1CCCCC(=O)O`, the outcome was inactive.
Still for that read-out and setting: the entry for `CCc1cc(SCc2sc(-c3ccc(C(F)(F)F)cc3)nc2CN2CCN(c3ccc(OC)cc3)CC2)ccc1OCC(=O)O` is “inactive”.
What is called AC50 is the concentration giving half of the maximal activity seen. With `O=C(OC[C@H]1O[C@@H](OC(=O)c2cc(O)c(O)c(OC(=O)c3cc(O)c(O)c(O)c3)c2)[C@H](OC(=O)c2cc(O)c(O)c(OC(=O)c3cc(O)c(O)c(O)c3)c2)[C@@H](OC(=O)c2cc(O)c(O)c(OC(=O)c3cc(O)c(O)c(O)c3)c2)[C@@H]1OC(=O)c1cc(O)c(O)c(OC(=O)c2cc(O)c(O)c(O)c2)c1)c1cc(O)c(O)c(OC(=O)c2cc(O)c(O)c(O)c2)c1`, the concentration at half-maximal activity (AC50) is 6.13 µM (active).
In the case of `Cc1ccc(S(=O)(=O)O)cc1C`, the call was inactive.
For `C1N2CN3CN1CN(C2)C3`, the result was inactive.
On to `O=C(O)c1cc(N=Nc2ccc(S(=O)(=O)Nc3ccccn3)cc2)ccc1O`, for which the AC50 is 36.5 µM (active).
Take `CC(C)(O)c1coc(S(=O)(=O)NC(=O)Nc2c3c(cc4c2CCC4)CCC3)c1`: the compound was classed as inactive.

In a further test the target is Retinoic acid receptor alpha (Homo sapiens) (UniProt P10276). The experiment in a line: NVS_NR_hRARa_Agonist: NovaScreen (NVS) Nuclear Receptor Binding Assay for human Retinoic Acid Alpha Receptor Agonism (RAR) (AID 2283361). The method, boiled down: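 Agonist-mode TR-FRET binding format using extracted protein, measured at 2 h post-dosing. Initial duplicate single-point screen at 25 uM preceded concentration series for actives; activity was normalized to DMSO baseline.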
Chain of Retinoic acid receptor alpha (Homo sapiens) (P10276 whole entry, looked up): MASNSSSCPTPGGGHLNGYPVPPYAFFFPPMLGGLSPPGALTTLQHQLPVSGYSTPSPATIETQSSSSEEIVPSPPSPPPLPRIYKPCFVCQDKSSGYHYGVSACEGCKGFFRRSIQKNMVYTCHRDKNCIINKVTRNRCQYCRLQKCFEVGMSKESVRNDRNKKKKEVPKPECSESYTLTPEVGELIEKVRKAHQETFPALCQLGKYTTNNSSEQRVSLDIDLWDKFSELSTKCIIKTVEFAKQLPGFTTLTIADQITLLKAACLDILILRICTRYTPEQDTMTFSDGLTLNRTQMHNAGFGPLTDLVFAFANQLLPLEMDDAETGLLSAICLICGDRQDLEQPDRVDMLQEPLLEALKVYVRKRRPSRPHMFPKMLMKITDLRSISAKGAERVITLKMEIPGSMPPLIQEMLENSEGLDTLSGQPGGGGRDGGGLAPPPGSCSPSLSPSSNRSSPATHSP
For `CC(C)CCCCCCCOC(=O)CCCCC(=O)OCCCCCCCC(C)C`, the compound was called inactive.
As to `Clc1nc(Cl)c(Cl)c(Cl)c1Cl`, the outcome was inactive.
Regarding `Cn1c(=O)c2c(ncn2C)n(C)c1=O`, the compound was classed as inactive.

In another test the target is Glucocorticoid receptor (Homo sapiens) (UniProt P04150). The experiment in a line: NVS_NR_hGR: NovaScreen (NVS) Nuclear Receptor Binding Assay for human Glucocorticoid Receptor (GR) (AID 2283363).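 As to AC50: activity is loss of specific radioligand binding signal relative to DMSO.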 The method, boiled down:
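Compounds first tested in duplicate at 25 uM, actives followed up in concentration series. Binding to extracted GR protein measured as competitive radioligand displacement, filter scintillation read 16 h post-dosing, normalised to DMSO.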
As for `CCc1cc(SCc2sc(-c3ccc(C(F)(F)F)cc3)nc2CN2CCN(c3ccc(OC)cc3)CC2)ccc1OCC(=O)O`, the AC50 is 1.57 µM (active).
Regarding `CCOC(=O)c1ccc(C2CCC(NC[C@H](O)COc3ccc(O)c(NS(C)(=O)=O)c3)CC2)cc1` (some centres not stated), the compound was classed as inactive.
On to `O=C(OC[C@H]1O[C@@H](OC(=O)c2cc(O)c(O)c(OC(=O)c3cc(O)c(O)c(O)c3)c2)[C@H](OC(=O)c2cc(O)c(O)c(OC(=O)c3cc(O)c(O)c(O)c3)c2)[C@@H](OC(=O)c2cc(O)c(O)c(OC(=O)c3cc(O)c(O)c(O)c3)c2)[C@@H]1OC(=O)c1cc(O)c(O)c(OC(=O)c2cc(O)c(O)c(O)c2)c1)c1cc(O)c(O)c(OC(=O)c2cc(O)c(O)c(O)c2)c1`, for which the AC50 is 0.533 µM (active).
For the compound `COc1ccc(-n2nc(C(F)F)cc2-c2ccc(S(C)=O)cc2)cc1` (configuration not stated), the half-maximal activity concentration (AC50) was 16.7 µM (active).
For the compound `Nc1ccc(Nc2ccccc2)cc1`, the AC50 is 14.6 µM (active).

The next test addresses Nuclear receptor subfamily 1 group I member 2 (Homo sapiens) (UniProt O75469). The experiment in a line: NVS_NR_hPXR: NovaScreen (NVS) Nuclear Receptor Binding Assay for human Pregnane X Receptor (PXR) (AID 2283365).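 Also: a drop in FRET signal versus DMSO baseline means the compound binds.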 The procedure, abridged: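 TR-FRET signal read at 2 h in a cell-free human PXR binding format. DMSO served as negative control and baseline; activity scored as signal loss. Single-concentration duplicate screen (25 uM), then concentration-response follow-up.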
As to `CC(=O)OCCC(C)C`, the compound was classed as inactive.
Turning to `CN(C)c1ccc(Cc2ccc(N(C)C)cc2)cc1`, the outcome was inactive.
Still for that read-out and setting: then `Nc1cccc(N)c1`, with “inactive”; and `NC(=O)NO`, with “inactive”.
For `O=C(O)c1cc(N=Nc2ccc(S(=O)(=O)Nc3ccccn3)cc2)ccc1O`, the compound was called inactive.

(Values after PubChem BioAssay (EPA / NIEHS).)
